Experimental data reported in PubChem BioAssay AID602475 (National Center for Advancing Translational Sciences (NCATS), 2012).
Records with an inconclusive call do not appear. Activity calls are given as the source filed them. Calls come from the whole dose curve; as a rule, active = well fitted inhibition curve with a large enough effect; inconclusive = small, poorly fitted or top-dose-only effect; inactive = no such curve, though single readings can be large or run the other way.

What follows are compounds tested against Luciferin 4-monooxygenase (Photinus pyralis) (UniProt P08659) (assay: FLuc inhibitory activity for the follow-up compounds in a biochemical assay with an in-house formulation of detection reagent). Settings: purified FLuc, luminescence; series mostly up to 25.6 µM.
Text: NCGC Assay Overview: Firefly (Photinus pyralis) luciferase is one of the most commonly used transcriptional reporters. It is considered one of the more dynamically responsive reporters - that is, responsive to changes in reporter transcription - as it requires no post-translational modifications and is enzymatically active directly after protein synthesis (Wood, 1998). With no endogenous expression in mammalian cells and without the requirement of external excitation, it offers very little background signal, thus generally providing excellent signal to background for most assays. Previous profiling work to determine the prevalence of compounds that affect FLuc enzymatic activity (PubChem AID 411) identified that ~3% of the MLSMR library (then at ~72K) inhibited FLuc (Auld et al., 2008). […] Of the compounds identified in this profile that inhibited FLuc, 151 compounds were selected for further analysis, in an effort to better understand their mode of inhibiting FLuc. The assay described here was to determine the activity of the compounds in a FLuc assay that used an in-house formulation of detection reagent.
NCGC Assay Protocol Summary: Reagents: 300mM Tris-HCl, 300mM Trizma base, 300mM MgCl, 1% Triton-X100, 5mM DTT, 500uM Coenzyme A trilithium salt (Sigma #C3019),450uM ATP (Sigma #A7699), 1mM D-luciferin sodium salt monohydrate (Biosynth #L8240); 10nM P. pyralis luciferase (Sigma #L9506) Control compounds used were two known firefly luciferase inhibitors (3-(5-(3-chlorophenyl)-1,2,4-oxadiazol-3-yl)benzoic acid and 5-(2-fluorophenyl)-3-phenyl-1,2,4-oxadiazole), and DMSO. Assay Summary: Six microliters of buffer containing firefly luciferase (final concentrations: 50mM Tris acetate, 10nM P. pyralis luciferase) are dispensed into each well of a Greiner white, solid-bottom 1536-well format plate using a flying reagent dispenser (FRD). These assay plates were then treated with 23nL of compound or DMSO using a Kalypsys pin tool, which allows for delivery of a 12-point intraplate titration of each compound to the assay plate (quantitative HTS), with final compound concentrations ranging from approximately ~25uM to 0.1nM. Three microliters of 3X in-house detection reagent was then delivered by FRD to each well (final concentrations in assay: 300mM Tris-HCl, 300mM Trizma base, 300mM MgCl, 1% Triton-X100, 5mM DTT, 500uM Coenzyme A trilithium salt, 450uM ATP, 1mM D-luciferin sodium salt monohydrate). Luciferase activity was then measured using a ViewLux CCD imager (PerkinElmer), with an average exposure time of 2-30 seconds (2X binning, medium/high gain).

Luciferin 4-monooxygenase (Photinus pyralis), sequence (P08659 whole entry, looked up): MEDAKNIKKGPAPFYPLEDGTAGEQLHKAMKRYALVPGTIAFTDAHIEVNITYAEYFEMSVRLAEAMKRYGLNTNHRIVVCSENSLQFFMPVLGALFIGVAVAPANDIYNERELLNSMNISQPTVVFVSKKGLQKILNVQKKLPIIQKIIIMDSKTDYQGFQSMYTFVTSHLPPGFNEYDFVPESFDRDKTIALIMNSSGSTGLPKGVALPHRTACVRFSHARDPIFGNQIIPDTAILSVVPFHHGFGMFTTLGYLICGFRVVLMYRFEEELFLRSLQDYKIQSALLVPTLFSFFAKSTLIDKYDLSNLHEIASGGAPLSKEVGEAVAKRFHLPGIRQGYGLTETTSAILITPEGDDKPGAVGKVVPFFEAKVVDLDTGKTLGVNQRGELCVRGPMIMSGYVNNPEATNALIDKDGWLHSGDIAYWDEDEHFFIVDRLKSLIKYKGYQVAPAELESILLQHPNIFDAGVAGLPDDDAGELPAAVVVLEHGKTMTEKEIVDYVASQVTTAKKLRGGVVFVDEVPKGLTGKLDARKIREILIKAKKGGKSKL

Potency, inactive:
O=C(Nc1ccccc1C(=O)O)c1cccc(NC(=O)c2ccc(Br)o2)c1
CCc1noc(C)c1C(=O)Nc1nc2ccc(OC)cc2s1
Cc1c(NC(=O)C(C)(C)C)cccc1-c1nc2ccccc2s1
COc1ccc2nc(NC(=O)c3cccc(S(=O)(=O)N4CCOCC4)c3)sc2c1
COc1ccc2nc(NC(=O)c3ccc(S(=O)(=O)N4CCCC(C)C4)cc3)sc2c1 (stereo not given)
O=C(Nc1ccccc1C(=O)O)c1cccc(NC(=O)c2ccccc2Cl)c1
COc1ccccc1C(=O)Nc1ccc(C(=O)O)cc1
O=C(O)c1cccc(NC(=O)c2cccc(S(=O)(=O)Nc3cccc(F)c3)c2)c1
CC(=O)Nc1cccc(-c2nc3ccccc3s2)c1C
O=C(Nc1ccccc1C(=O)O)c1ccc(NC(=O)C2CCCCC2)cc1
CC(=O)Oc1ccc(C(=O)Nc2ccccc2C(=O)Nc2cccc(C(=O)O)c2)cc1
COc1ccc2nc(NC(=O)CCc3ccc(OC)c(OC)c3)sc2c1
O=C(Nc1cccc(-c2nc3ccccc3s2)c1)c1cc(-n2cnnc2)ccc1Cl
CN(C)S(=O)(=O)c1ccc(C(=O)Nc2cccc(C(=O)O)c2)cc1
O=C(O)c1cccc(NC(=O)c2cccc(S(=O)(=O)N3CCc4ccccc43)c2)c1
Nc1ccccc1C(=O)Nc1cccc(C(=O)O)c1
O=C(O)c1cccc(NC(=O)c2ccc(COc3ccc(Cl)cc3)cc2)c1
O=C(Nc1ccccc1C(=O)O)c1cccc(S(=O)(=O)Nc2ccc(Br)cc2)c1
Cc1ccc(C(=O)Nc2cccc(C(=O)O)c2)cc1S(=O)(=O)N1CCCC1
Oc1ccc(-c2nc3ccccc3s2)c(O)c1
O=C(Nc1ccccc1C(=O)O)c1cc(S(=O)(=O)Nc2cccc(F)c2)ccc1Cl
O=C(O)c1cccc(NC(=O)c2ccccc2NC(=O)c2ccco2)c1
COc1ccc(C(=O)Nc2cccc(C(=O)O)c2)cc1S(=O)(=O)N1CCCC1
CC(C)(C)NC(=O)c1ccccc1-c1nc2ccccc2s1
COc1ccc(-c2cccc(C(=O)Nc3cccc(C(=O)O)c3)c2)cc1
O=C(O)c1ccc(NC(=O)c2ccccc2NC(=O)c2ccccc2Cl)cc1
Cc1cccc(NS(=O)(=O)c2cccc(C(=O)Nc3cccc(C(=O)O)c3)c2)c1

Potency, active:
c1ccc2sc(-c3ccc4c(c3)OCO4)nc2c1 4.91 µM
COc1ccc2nc(NC(=O)c3cnccn3)sc2c1 4.38 µM
CCOc1ccc2nc(NC(=O)c3ccccn3)sc2c1 3.9 µM
CCn1c(C)nc2cc(-c3nc4n(n3)Cc3ccccc3-4)ccc21 0.155 µM
Nc1ccc(-c2nc3ccc(C(=O)O)cc3s2)cc1 5.51 µM
O=C(Nc1ccc(-c2nc3ccccc3s2)cc1)C1=COCCO1 2.46 µM
Cc1ccc2nc(-c3ccc(NC(=O)CN4CCN(C(=O)c5ccco5)CC4)cc3)sc2c1 2.46 µM
C/C(=N\NC(=O)c1ccccc1NC(=O)c1ccc(Cl)cc1)c1ccncc1 1.1 µM
Nc1ccc(-c2nc3cc(N)ccc3s2)cc1 8.74 µM
CC(C)c1ccc(-c2nc3ccccc3s2)cc1 0.098 µM
Nc1ccc2nc(-c3ccc(O)cc3)sc2c1 6.19 µM
COc1ccc(CC(=O)Nc2ccc(-c3nc4ccccc4s3)c(C)c2)cc1 11 µM
O=C(COC(=O)c1ccccc1[N+](=O)[O-])c1ccc2c(c1)OCO2 0.0619 µM
